Reference: PubChem BioAssay (NCATS)
Records with an inconclusive call do not appear. Entries that show only a call come without a potency. Some structures have more than one record in an assay (separate samples or runs), and their calls can disagree. Activity calls are given as the source filed them. Unless noted, the call rests on the fitted dose curve; in most records, active means well fitted curve in the direction sought with a large enough effect; inconclusive means small, poorly fitted or top-dose-only effect, or another doubt; inactive means no such curve, though single readings can be large; an effect the other way counts as inactive or inconclusive.

Experiments:
[1] = target: Beta-2 adrenergic receptor (Homo sapiens) (UniProt P07550); assay: qHTS validation assay of beta-arrestin-biased ligands of beta2-adrenergic receptor (AID 485366)
Summary of the method: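 qHTS, Tango cells, 1500 cells/well, DMEM + 1% FBS. Cpd 18 hr at 37 degrees C. Luciferin/ATP/CoA detection mix, 15 min RT, luminescence read. %Activity from corrected signal; CRC fit, curve class.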

[2] = Quantitative high throughput screen for delayed death inhibitors of the malarial parasite plastid, 48 hour incubation (AID 488752); further: nearly all actives have a fitted effect of over 65% in size; further: potency means the concentration at half of the fitted maximal effect
Summary of the method: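 Cultures: infected erythrocytes at final 2% hematocrit and 0.1% parasitemia in Albumax-supplemented RPMI. Parasites express integrated firefly luciferase. Incubation with compound lasts 48 h before luminescent detection of remaining reporter activity.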

[3] = target: Thioredoxin reductase 1, cytoplasmic (Rattus norvegicus) (UniProt O89049); assay: qHTS Assay for Substrates of Mammalian Selenoprotein Thioredoxin Reductase 1 (TrxR1) (AID 488772);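 further: series mostly up to about 57 µM; a drop in NADPH fluorescence below the no-compound background marks a TrxR1 substrate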
Summary of the method: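 In this dual-purpose format, potential substrates are identified from the first fluorescence read after selenite addition, not from the 8-minute delta. Rat enzyme is preincubated with NADPH and then with compound at ~22 deg C.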

[4] = target: Flap endonuclease 1 (Homo sapiens) (UniProt P39748); assay: qHTS Validation Assay for the Inhibitors of Human Flap endonuclease 1 (FEN1) (AID 488816); further: potency means the concentration at half of the fitted maximal effect
Summary of the method: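 Enzyme reagent 10 nM; cpds pinned; 15 min RT preinc.; substrate 50 nM final; reads t=0 and 15 min; no-enzyme buffer wells as neg. control; normalized data, 4-parameter Hill fit.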

[5] = target: Chromobox protein homolog 1 (Homo sapiens) (UniProt P83916); assay: qHTS Validation Assay for Inhibitors of HP1-beta Chromodomain Interactions with Methylated Histone Tails (AID 488953); further: nearly all actives have a fitted effect of over 50% in size; further: potency means the concentration at half of the fitted maximal effect
Summary of the method: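 Compounds pinned into a preassembled complex of HP1-beta and trimethyl-K9 histone H3(1-18) biotin peptide (50 nM each; PBS pH 7.4, 0.01% Tween-20). After 30 min, bead-based AlphaScreen detection followed.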

[6] = target: Methanococcus maripaludis chaperonin (MmCpn) (UniProt Q6LX38); assay: High-Throughput Screening for Modulators of Cytosolic Chaperonin Activity: MmCpn Primary Screen (AID 488978);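 further: 50 nM MmCpn enzyme hydrolysing 30 µM ATP at 37 °C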
Summary of the method: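 ATPase activity of 50 nM MmCpn was assayed with 30 uM ATP, 10 minutes at 37C, after a 5 min compound preincubation at room temperature. ADP production was read as HTRF emission at 590 and 665 nm.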

[7] = target: Transient receptor potential cation channel subfamily V member 1 (Homo sapiens) (UniProt Q8NER1); assay: HTS Assay for Compounds that Act as Enhancers of the Vanilloid Receptor 1 (AID 488979)
Summary of the method: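 TRPV1 cells loaded with Fluo-8 calcium dye; compound added and Ca2+ signal (ex 480/em 520 nm) followed 3 min, then capsaicin at EC20 added and read 2 more min to detect enhancement.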

[8] = target: Thyrotropin receptor (Homo sapiens) (UniProt P16473); assay: qHTS Assay for Antagonists of the Thyroid Stimulating Hormone Receptor (AID 488980); further: series mostly up to about 58 µM
Summary of the method: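 Inhibition of cAMP raised by EC80 TSH (4 nM final) was read by HTRF, with lysate cAMP competing against cAMP-d2 for cryptate antibody after 30 min at room temperature. The cells were transfected HEK293 held in phosphodiesterase inhibitor RO 20-1724 at 70 uM.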

[9] = target: D(1A) dopamine receptor (Homo sapiens) (UniProt P21728); assay: HTS Assay for Allosteric Agonists of the Human D1 Dopamine Receptor: Primary Screen for Agonists (AID 488981); further: potency means the concentration at half of the fitted maximal effect
Summary of the method: (§1)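 Tetracycline-induced HEK293 Trex D1 cells with forced coupling to calcium, loaded with no-wash calcium dye; kinetic fluorescence read 180 s after compound addition for agonism, then a further 180 s after an EC20 dopamine challenge for potentiation.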

[10] = target: D(1A) dopamine receptor (Homo sapiens) (UniProt P21728); assay: HTS Assay for Allosteric Agonists of the Human D1 Dopamine Receptor: Primary Screen for Potentiators (AID 488982); further: potency means the concentration at half of the fitted maximal effect
Summary of the method: as §1

[11] = target: D(1A) dopamine receptor (Homo sapiens) (UniProt P21728); assay: HTS Assay for Allosteric Agonists of the Human D1 Dopamine Receptor: Primary Screen for Antagonists (AID 488983);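 further: calcium flux response to an EC80 dopamine challenge measured with no-wash dye; nearly all actives have a fitted effect of over 65% in size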; further: potency means the concentration at half of the fitted maximal effect
Summary of the method: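 In this primary screen, compounds are applied to calcium-dye-loaded HEK293 T-REx cells with force-coupled D1 expression induced overnight at 30 C. An EC80 of dopamine follows the 180 s compound phase, and calcium is monitored for a further 180 s.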

[12] = Validation screen for small molecules that induce genotoxicity in human embryonic kidney (HEK293T) cells expressing luciferase-tagged ELG1 (AID 493106); further: potency means the concentration at half of the fitted maximal effect
Summary of the method: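 In this validation screen, increased ELG1-luciferase signal flags compounds causing genetic stress. HEK293T reporter cells are treated 16 hr (37 °C, 5% CO2), developed with ONE-Glo for 30 min at room temperature, and imaged on a CCD-based reader.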

[13] = target: ATPase family AAA domain-containing protein 5 (Homo sapiens) (UniProt Q96QE3); assay: Validation screen for small molecules that inhibit ELG1-dependent DNA repair in human embryonic kidney (HEK293T) cells expressing luciferase-tagged ELG1 (AID 493107);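 further: cells co-treated with the DNA-damaging agent 5-fluorouridine alongside compound; series mostly up to about 46 µM; inhibitors lower the ELG1-luciferase luminescence signal; nearly all actives have a fitted effect of over 70% in size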
Summary of the method: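 Compounds reducing 5-fluorouridine-driven ELG1-luciferase signal in HEK293T cells were scored; exposure lasted 16 hr at 37 °C with luminescence detected via ONE-Glo.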

[14] = target: Thyrotropin-releasing hormone receptor (Homo sapiens) (UniProt P34981); assay: qHTS for Small Molecule Agonists and Allosteric Enhancers of Human TRH Receptor: Validation Screen for Agonists (AID 493127;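 active means calcium activation more than 3 SD above the typical response in the agonist read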;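 further: intracellular calcium rise by fluo-8 fluorescence before TRH EC20 addition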); details: TRH receptor agonist cell assay; at 2 µM; stronger effect = higher value
Summary of the method: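 Kinetic fluorescence assay of agonist-induced calcium release: overnight-plated TRHR cells, room-temperature fluo-8 loading, baseline then compound addition with per-second reads.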

[15] = Quantitative high throughput screen for delayed death inhibitors of the malarial parasite plastid, 96 hour incubation (AID 488745); further: nearly all actives have a fitted effect of over 70% in size; further: potency means the concentration at half of the fitted maximal effect
Summary of the method: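 Two-generation (96 h) exposure of luciferase-reporter P. falciparum in erythrocytes, 2% hematocrit, 0.1% parasitemia final, 37 C, 5% CO2, RPMI 1640 with 0.5% Albumax. Growth inhibition scored by reduced luminescence.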

[16] = target: M-phase phosphoprotein 8 (Homo sapiens) (UniProt Q99549); assay: qHTS Validation Assay for Inhibitors for MPP8 Chromodomain Interactions with Methylated Histone Tails (AID 488949); further: nearly all actives have a fitted effect of over 55% in size; further: potency means the concentration at half of the fitted maximal effect
Summary of the method: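 AlphaScreen proximity signal from streptavidin donor and Ni-chelate acceptor beads (10 ug/mL each) reported binding of MPP8 to trimethyl-K9 H3(1-18) peptide, both at 50 nM. The complex formed 30 min before a 30 min compound exposure at room temperature, in PBS pH 7.4.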

[17] = target: Thioredoxin reductase 1, cytoplasmic (Rattus norvegicus) (UniProt O89049); assay: qHTS Assay for Inhibitors of Mammalian Selenoprotein Thioredoxin Reductase 1 (TrxR1) (AID 488773); details: Potency: inhibition;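 further: drop in NADPH fluorescence over an 8 min run after selenite addition; series mostly up to about 57 µM; nearly all actives have a fitted effect of over 40% in size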
Summary of the method: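 Inhibition is scored from the loss of NADPH fluorescence between first and last reads of an 8-min kinetic run. Selenite (400 uM) was the substrate, added after 15 min compound preincubation at room temperature.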

[18] = target: ATP-dependent 6-phosphofructokinase (Trypanosoma brucei brucei) (UniProt O15648); assay: qHTS Validation Assay to Find Inhibitors of T. brucei phosphofructokinase (AID 485368)
Summary of the method: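 Luminescent ADP detection measures PFK turnover of fructose-6-phosphate (0.5 mM) with ATP (0.1 mM) at pH 8.0. Reaction runs 45 min at room temperature with 1.25 nM enzyme; inhibitors tested as titrations up to 57 uM.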

Chain of Transient receptor potential cation channel subfamily V member 1 (Homo sapiens) (Q8NER1 whole entry, looked up): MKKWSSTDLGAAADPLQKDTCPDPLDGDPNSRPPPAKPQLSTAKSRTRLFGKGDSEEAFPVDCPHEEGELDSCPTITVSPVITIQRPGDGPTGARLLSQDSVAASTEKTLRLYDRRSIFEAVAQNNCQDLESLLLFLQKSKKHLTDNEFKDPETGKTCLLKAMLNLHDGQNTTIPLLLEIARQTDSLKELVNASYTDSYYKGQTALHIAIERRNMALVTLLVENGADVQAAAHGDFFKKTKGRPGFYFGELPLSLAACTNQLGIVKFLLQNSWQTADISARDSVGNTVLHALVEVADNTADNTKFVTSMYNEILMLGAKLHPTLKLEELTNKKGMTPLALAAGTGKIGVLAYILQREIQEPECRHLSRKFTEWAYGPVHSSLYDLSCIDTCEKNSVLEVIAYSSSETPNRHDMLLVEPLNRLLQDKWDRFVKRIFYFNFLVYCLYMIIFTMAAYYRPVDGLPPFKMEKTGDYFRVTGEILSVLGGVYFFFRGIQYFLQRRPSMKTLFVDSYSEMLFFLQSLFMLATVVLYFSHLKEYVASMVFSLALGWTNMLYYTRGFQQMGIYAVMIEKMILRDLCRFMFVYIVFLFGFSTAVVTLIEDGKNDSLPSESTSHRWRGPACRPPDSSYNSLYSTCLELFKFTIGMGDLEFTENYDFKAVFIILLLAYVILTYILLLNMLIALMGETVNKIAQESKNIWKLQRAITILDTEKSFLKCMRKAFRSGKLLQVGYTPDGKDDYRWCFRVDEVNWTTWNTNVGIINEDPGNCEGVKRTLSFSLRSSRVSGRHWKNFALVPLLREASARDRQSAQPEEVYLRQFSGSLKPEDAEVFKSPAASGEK
Chain of Chromobox protein homolog 1 (Homo sapiens) (P83916 whole entry, looked up): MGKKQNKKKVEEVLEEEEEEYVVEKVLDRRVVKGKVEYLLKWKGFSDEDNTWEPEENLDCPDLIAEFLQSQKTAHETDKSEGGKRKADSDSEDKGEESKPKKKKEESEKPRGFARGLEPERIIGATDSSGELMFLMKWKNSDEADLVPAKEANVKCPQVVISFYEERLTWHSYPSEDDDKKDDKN
Chain of Flap endonuclease 1 (Homo sapiens) (P39748 whole entry, looked up): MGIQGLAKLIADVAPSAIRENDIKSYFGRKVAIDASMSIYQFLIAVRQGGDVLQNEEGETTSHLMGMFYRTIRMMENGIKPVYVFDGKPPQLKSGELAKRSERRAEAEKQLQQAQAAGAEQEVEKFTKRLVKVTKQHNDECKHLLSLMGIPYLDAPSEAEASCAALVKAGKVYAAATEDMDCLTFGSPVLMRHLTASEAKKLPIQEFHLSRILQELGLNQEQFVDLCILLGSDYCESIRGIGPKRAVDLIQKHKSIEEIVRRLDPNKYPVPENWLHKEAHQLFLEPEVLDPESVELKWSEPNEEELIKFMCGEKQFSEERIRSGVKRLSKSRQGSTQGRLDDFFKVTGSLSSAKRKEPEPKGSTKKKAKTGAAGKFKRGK
Chain of D(1A) dopamine receptor (Homo sapiens) (P21728 whole entry, looked up): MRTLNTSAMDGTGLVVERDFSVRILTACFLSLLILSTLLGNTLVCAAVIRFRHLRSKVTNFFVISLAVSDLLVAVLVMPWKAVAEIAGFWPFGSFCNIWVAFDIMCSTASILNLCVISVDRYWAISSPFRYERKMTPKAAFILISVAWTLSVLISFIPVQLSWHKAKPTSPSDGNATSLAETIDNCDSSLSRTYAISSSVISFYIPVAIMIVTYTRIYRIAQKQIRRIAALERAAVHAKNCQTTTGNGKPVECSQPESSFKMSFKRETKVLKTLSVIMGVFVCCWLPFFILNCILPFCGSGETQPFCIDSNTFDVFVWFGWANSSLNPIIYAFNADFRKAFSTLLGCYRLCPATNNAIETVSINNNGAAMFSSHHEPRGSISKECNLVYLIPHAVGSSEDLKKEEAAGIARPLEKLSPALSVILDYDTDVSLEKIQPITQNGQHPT
Chain of M-phase phosphoprotein 8 (Homo sapiens) (Q99549 whole entry, looked up): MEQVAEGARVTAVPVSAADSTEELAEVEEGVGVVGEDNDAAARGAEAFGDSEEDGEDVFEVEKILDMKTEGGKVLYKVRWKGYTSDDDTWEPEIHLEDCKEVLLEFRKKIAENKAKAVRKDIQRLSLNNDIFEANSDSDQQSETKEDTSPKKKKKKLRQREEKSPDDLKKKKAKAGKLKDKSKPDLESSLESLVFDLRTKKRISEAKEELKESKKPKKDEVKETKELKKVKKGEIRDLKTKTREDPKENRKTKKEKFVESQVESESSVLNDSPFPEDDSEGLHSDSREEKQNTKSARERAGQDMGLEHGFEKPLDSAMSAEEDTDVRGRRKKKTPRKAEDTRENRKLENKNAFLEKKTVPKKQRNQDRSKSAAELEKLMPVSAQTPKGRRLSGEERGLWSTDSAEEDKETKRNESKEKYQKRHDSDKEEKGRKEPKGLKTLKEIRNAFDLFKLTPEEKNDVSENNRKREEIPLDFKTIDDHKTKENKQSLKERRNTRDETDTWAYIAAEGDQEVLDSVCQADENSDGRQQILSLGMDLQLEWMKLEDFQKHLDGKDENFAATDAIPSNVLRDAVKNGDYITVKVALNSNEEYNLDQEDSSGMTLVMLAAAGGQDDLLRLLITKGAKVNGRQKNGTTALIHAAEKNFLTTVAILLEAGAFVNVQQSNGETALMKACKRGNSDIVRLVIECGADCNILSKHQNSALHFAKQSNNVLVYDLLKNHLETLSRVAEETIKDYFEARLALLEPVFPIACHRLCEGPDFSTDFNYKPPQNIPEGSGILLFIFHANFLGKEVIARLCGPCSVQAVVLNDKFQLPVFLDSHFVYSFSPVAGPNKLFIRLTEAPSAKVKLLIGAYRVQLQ
Chain of Thyrotropin receptor (Homo sapiens) (P16473 whole entry, looked up): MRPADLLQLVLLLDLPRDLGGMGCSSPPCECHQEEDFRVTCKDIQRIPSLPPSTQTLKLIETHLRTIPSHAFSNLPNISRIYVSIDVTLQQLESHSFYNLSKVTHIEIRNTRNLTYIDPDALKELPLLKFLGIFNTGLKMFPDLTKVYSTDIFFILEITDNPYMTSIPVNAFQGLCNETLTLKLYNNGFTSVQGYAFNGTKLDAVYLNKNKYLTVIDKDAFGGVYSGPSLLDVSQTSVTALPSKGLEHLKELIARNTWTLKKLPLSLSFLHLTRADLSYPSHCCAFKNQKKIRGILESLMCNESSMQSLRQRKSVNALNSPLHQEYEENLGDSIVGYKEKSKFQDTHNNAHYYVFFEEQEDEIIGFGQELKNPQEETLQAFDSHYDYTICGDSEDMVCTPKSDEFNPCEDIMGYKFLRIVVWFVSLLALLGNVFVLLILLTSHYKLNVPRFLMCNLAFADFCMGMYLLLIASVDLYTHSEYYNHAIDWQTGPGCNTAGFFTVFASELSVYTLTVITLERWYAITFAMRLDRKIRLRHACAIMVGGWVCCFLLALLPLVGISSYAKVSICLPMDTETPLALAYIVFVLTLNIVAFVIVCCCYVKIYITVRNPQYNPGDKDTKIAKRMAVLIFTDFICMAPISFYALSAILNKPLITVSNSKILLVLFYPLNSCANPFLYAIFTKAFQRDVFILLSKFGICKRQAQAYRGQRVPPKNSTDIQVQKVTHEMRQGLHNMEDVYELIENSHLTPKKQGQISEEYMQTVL
Chain of Beta-2 adrenergic receptor (Homo sapiens) (P07550 whole entry, looked up): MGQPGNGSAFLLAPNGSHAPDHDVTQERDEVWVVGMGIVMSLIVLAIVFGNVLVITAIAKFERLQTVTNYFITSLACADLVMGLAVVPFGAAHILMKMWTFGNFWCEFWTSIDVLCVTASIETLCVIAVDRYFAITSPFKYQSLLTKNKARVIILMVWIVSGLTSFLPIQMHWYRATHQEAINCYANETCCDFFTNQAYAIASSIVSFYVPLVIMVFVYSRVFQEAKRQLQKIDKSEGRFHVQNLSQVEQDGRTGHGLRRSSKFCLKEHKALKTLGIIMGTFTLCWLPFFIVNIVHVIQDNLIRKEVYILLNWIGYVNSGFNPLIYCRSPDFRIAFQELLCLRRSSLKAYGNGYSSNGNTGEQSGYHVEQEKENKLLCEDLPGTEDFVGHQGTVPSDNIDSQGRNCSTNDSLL
Chain of ATP-dependent 6-phosphofructokinase (Trypanosoma brucei brucei) (O15648 whole entry, looked up): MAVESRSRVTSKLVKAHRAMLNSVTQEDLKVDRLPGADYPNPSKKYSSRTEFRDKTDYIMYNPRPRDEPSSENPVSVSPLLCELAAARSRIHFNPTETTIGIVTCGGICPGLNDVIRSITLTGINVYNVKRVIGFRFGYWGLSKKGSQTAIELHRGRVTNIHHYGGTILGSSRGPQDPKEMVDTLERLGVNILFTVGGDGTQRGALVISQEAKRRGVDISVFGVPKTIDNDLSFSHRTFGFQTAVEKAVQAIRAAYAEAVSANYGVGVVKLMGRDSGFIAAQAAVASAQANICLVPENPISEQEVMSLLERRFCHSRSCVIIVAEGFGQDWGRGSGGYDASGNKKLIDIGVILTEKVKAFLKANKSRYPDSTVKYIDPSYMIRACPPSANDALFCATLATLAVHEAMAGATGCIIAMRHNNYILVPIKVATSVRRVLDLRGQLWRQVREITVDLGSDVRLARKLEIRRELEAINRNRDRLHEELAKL
Chain of Methanococcus maripaludis chaperonin (MmCpn) (Q6LX38 1-543): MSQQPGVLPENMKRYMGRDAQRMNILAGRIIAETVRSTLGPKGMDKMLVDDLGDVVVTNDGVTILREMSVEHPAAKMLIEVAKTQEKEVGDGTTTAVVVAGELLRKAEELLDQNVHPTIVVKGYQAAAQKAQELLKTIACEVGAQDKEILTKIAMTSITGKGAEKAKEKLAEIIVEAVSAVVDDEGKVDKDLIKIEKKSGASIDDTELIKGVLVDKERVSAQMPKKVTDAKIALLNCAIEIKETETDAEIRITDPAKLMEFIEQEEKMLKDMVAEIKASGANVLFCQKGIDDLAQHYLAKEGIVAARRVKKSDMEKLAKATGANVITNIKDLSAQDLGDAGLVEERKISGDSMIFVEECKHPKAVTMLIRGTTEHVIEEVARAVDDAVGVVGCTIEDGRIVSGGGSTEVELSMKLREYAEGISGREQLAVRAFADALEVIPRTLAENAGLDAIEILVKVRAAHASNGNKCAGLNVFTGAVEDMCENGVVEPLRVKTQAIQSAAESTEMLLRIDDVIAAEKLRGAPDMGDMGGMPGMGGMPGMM

SMILES	outcome [1]	Potency [2]	outcome [3]	Potency [4]	Potency [5]	outcome [6]	outcome [7]	outcome [8]	Potency [9]	Potency [10]	Potency [11]	Potency [12]	Potency [13]	activation [14]	Potency [15]	Potency [16]	Potency [17]	Potency [18]
NCCCCN	inactive	inactive	inactive	inactive	inactive	inactive	inactive	inactive	inactive	inactive	inactive	inactive	inactive	1.31% (inactive)				
O=c1onc2cnc3ccccc3n12	inactive	inactive	inactive	inactive			inactive	inactive	inactive	inactive	inactive	inactive		0.875% (inactive)	inactive	inactive		
CCN1C(=O)C=CC1=O	inactive	inactive	inactive	inactive		inactive	inactive		inactive	inactive	inactive	inactive		1.12% (inactive)		inactive	inactive	
Nc1ncnc2c1ncn2C1CCCC1	inactive	inactive	inactive	inactive	inactive	inactive	inactive			inactive	inactive		inactive	1.12% (inactive)	inactive			
NS(=O)(=O)c1cccc2c1c([N+](=O)[O-])cc1nc(O)c(O)nc12	inactive	inactive		inactive			inactive	inactive	inactive	inactive	inactive	inactive	inactive	0.875% (inactive)	inactive	inactive	inactive	
Cc1ccccc1/C=C/C1=NCCN1	inactive	inactive	inactive	inactive	inactive	inactive	inactive	inactive	inactive	inactive	12.6 µM (active)	inactive	inactive				inactive	
COc1ccccc1N1CCN(CCCNc2c(C)c(=O)n(C)c(=O)n2C)CC1	inactive		inactive	inactive		inactive	inactive	inactive	inactive	inactive	inactive	inactive	inactive	0.0625% (inactive)	14.7 µM (active)	inactive		
N#Cc1cc2nc(O)c(O)nc2cc1[N+](=O)[O-]	inactive	inactive	inactive	inactive	inactive	inactive	inactive	inactive	inactive	inactive	inactive	inactive	inactive	-2.94% (inactive)		inactive	inactive	
CCOC(=O)C12CC1/C(=N/O)c1ccccc1O2 (stereo not given)	inactive	inactive	inactive	inactive	inactive	inactive	inactive	inactive	inactive	inactive	inactive	inactive	inactive	-3.94% (inactive)			inactive	
NC(=O)CC[C@H](N)C(=O)O	inactive	inactive	inactive	inactive	inactive	inactive	inactive	inactive	inactive	inactive	inactive	inactive	inactive			inactive	inactive	
NC(N)=NC(N)=Nc1cccc(Cl)c1	inactive	inactive	inactive	inactive	inactive	inactive	inactive	inactive	inactive	inactive		inactive	inactive	1.62% (inactive)		inactive	inactive	
N=C(N)c1ccc(OCCCCCOc2ccc(C(=N)N)cc2)cc1 (tested in a mixture with another compound)	inactive	0.185 µM (active)	inactive	inactive	inactive	inactive	inactive	inactive	inactive	inactive	inactive	inactive		1.31% (inactive)			inactive	
Oc1cc2c(cc1O)C(c1ccccc1)CNCC2 (stereo not given)	inactive	inactive		inactive		inactive	inactive	inactive	inactive			inactive	inactive	0.938% (inactive)	inactive	inactive	inactive	
C=CCN1CCc2c(cc(O)c(O)c2Cl)C(c2ccccc2)C1 (stereo not given)	inactive		inactive	inactive		inactive	inactive	inactive		inactive			inactive	-5.75% (inactive)	3.7 µM (active)	39.8 µM (active) and inactive		
[N-]=[N+]=Nc1ccc(C(=O)CSC[C@H](NC(=O)CC[C@H](N)C(=O)O)C(=O)NCC(=O)O)cc1	inactive	inactive	inactive	inactive	39.8 µM (active)	inactive	inactive	inactive	inactive		inactive	inactive	inactive	1.12% (inactive)		35.5 µM (active) and inactive	inactive	
Cc1cc2c(cc1Cl)N(C(=O)Nc1ccnc3ccccc13)CC2	inactive	inactive	inactive	inactive	inactive		inactive	inactive	inactive	inactive	inactive		inactive					
O=C1Cc2c([nH]c3ccc(Br)cc23)-c2ccccc2N1	inactive		inactive	inactive		inactive	inactive	inactive	inactive	inactive	inactive	0.411 µM (active)		9.25% (inactive)		inactive		
CC(C)(CO)Cc1cc(C(C)(C)C)c(O)c(C(C)(C)C)c1	inactive		inactive	inactive			inactive	inactive			inactive	inactive	inactive	-13.9% (inactive)		inactive		
Nc1nc2c(nc(Br)n2C2OC3COP(=O)(O)O[C@@H]3C2O)c(=O)[nH]1 (stereo not given in full)	inactive		inactive	inactive	inactive	inactive			inactive	inactive	inactive	inactive	inactive				inactive	
COC(=O)[C@H](NC(=O)c1cc(-c2ccccc2)nc2ccccc12)c1ccccc1		inactive	inactive	inactive	inactive	inactive	inactive	inactive		inactive	inactive	inactive		-5.81% (inactive)	inactive	inactive	inactive	inactive
N[C@H](C(=O)O)[C@H]1C[C@@H]1C(=O)O		inactive	inactive	inactive	inactive	inactive	inactive		inactive	inactive	inactive	inactive	inactive		inactive	inactive	inactive	inactive
CCCCCCCC/C=C\CCCCCCCC(=O)NCCc1ccc(O)c(O)c1	inactive	13.1 µM (active)		inactive		inactive		inactive	inactive	4.61 µM (active)	inactive			1.94% (inactive)		inactive		
Nn1nnc2ccccc21		inactive	inactive	inactive	inactive	inactive	inactive	inactive	inactive	inactive	inactive	inactive		1.12% (inactive)	inactive	inactive	inactive	inactive
CC(N)(C(=O)O)c1ccc(C(=O)O)cc1 (stereo not given)		inactive	inactive	inactive	inactive	inactive	inactive	inactive	inactive	inactive	inactive	inactive	inactive	1.12% (inactive)	inactive	inactive	inactive	inactive
CCc1ccc2c(-c3cccc(Cl)c3)nc(=O)n(CC)c2n1	inactive		inactive	inactive	inactive	inactive			inactive	inactive	inactive	inactive	inactive			inactive	inactive	
C=C1C[C@@]23CC[C@H]4[C@@](C)(CCC[C@@]4(C)C(=O)OC4OC(CO)C(O)C(O)C4O)[C@@H]2CC[C@]1(OC1OC(CO)C(O)C(O)C1OC1OC(CO)C(O)C(O)C1O)C3 (stereo not given in full)	inactive		inactive	inactive	0.006 µM (active)	inactive			inactive	inactive	inactive	inactive	inactive			inactive	inactive	
C[C@]12C=CC(=O)C=C1CC[C@@H]1C2=CC[C@]2(C)[C@@H](C(=O)CN3CCN(c4cc(N5CCCC5)nc(N5CCCC5)n4)CC3)CC[C@@H]12	inactive			inactive		inactive				inactive	inactive	inactive						
CC[n+]1c(/C=C/C=C2/N(C)c3ccccc3C2(C)C)sc2ccccc21	inactive		inactive	26.7 µM (active)	25.1 µM (active)	inactive			11.2 µM (active)	inactive	inactive	inactive					inactive	
